# Data published in article PMC4336329 (PLoS ONE, 2015).
# About 14,000 (4.5%) of roughly 310,000 compounds showed an effect of 50% or more. Effects have a minus sign here. The entries come from a sample that favours strong results as a whole.
# Molecular target: human ether-à-go-go-related gene (hERG) potassium channel (human, UniProt Q12809)
# Assay: primary screen, population patch clamp on CHO cells stably expressing hERG; higher = less effect of the substance
# 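Further: peak tail current of the secondary pulse compared with the same well before compound.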
# human ether-à-go-go-related gene (hERG) potassium channel, sequence (Q12809 whole entry, looked up): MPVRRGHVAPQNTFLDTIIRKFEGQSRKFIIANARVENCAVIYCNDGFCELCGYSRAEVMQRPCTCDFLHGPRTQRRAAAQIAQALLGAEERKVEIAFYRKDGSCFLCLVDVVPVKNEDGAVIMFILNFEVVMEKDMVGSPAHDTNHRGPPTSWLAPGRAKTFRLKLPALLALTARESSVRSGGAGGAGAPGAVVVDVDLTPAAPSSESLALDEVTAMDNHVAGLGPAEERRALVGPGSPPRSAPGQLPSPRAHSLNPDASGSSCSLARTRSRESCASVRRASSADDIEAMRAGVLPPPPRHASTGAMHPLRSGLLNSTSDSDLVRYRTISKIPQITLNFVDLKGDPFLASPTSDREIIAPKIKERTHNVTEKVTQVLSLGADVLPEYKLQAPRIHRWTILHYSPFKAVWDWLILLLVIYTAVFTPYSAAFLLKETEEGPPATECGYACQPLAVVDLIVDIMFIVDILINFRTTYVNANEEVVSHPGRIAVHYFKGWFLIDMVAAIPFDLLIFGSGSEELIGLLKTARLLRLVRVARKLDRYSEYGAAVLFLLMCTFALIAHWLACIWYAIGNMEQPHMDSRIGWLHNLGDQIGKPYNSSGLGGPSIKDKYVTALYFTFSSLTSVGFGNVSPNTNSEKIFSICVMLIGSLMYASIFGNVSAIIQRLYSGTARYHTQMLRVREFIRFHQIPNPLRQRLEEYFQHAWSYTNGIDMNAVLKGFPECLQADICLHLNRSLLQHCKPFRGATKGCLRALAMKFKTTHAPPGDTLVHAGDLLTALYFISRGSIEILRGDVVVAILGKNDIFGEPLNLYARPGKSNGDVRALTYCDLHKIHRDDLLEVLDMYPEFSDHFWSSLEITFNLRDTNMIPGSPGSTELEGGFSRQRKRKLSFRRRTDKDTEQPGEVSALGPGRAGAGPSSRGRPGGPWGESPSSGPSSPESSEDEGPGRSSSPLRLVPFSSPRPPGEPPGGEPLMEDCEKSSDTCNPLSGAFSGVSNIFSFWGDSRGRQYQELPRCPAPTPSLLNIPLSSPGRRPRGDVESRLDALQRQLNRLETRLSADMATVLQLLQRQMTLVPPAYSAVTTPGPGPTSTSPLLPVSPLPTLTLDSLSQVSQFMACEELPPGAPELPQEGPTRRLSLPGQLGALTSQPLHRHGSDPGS
row,SMILES,"hERG current change (%, negative = inhibition) at 10uM"
1,OC(CNCC1(N2CCCCC2)CCCCC1)COc1ccc(Cl)cc1Cl (stereo not shown),-73.7%
2,CC(=O)Nc1ccc(/C=N/N2C(=O)NC(C)(c3ccc(OC(F)F)cc3)C2=O)cc1 (stereo not shown),-10.5%
3,COc1ccc(CCNCC(O)COc2cccc(Br)c2)cc1OC (stereo not shown),-67.3%
4,CC(C)S(=O)(=O)N1CCN(c2ccnc3cc(Cl)ccc23)CC1,-71.6%
5,CN(C)c1cc2c(cc1NS(=O)(=O)c1ccccc1)n(C)c(=O)n2C,10.5%
6,COc1ccccc1N1CCN(C(=O)c2ccc(-c3nc4ccccc4s3)o2)CC1,-3.16%
7,O=C(COC(=O)c1c[nH]c(=O)[nH]c1=O)NCc1ccccc1,-12.2%
8,CCOC(=O)N1CCC(n2c(SCC(=O)Nc3ccccc3OC)nc3ccccc3c2=O)CC1,-66.4%
9,CCn1c(SCC(=O)Nc2sc3c(c2C#N)CCCC3)nnc1-c1ccncc1,-63.5%
10,O=C(NC(=S)N1CCN(c2ccc([N+](=O)[O-])cc2)CC1)c1ccccc1F,-25.8%
11,COC(=O)[C@@]1(Cc2ccc(F)cc2)[C@H]2c3cc(C(=O)N(C)C)n(Cc4ccc(OC)c(OC)c4)c3C[C@H]2CN1C(=O)c1ccccc1,-42.6%
12,O=C(N/N=C/c1ccc(-c2ccccc2[N+](=O)[O-])o1)c1cncc(Br)c1,-6.97%
13,Cc1ccc(NC(=S)N(CCCN2CCC(C)CC2)Cc2ccco2)cc1C,-70.3%
14,O=C(NS(=O)(=O)Oc1ccc(Cl)cc1)OC[C@@H]1CCCN2CCCC[C@H]12,28.2%
15,CCN(Cc1ccccc1)C(=O)CN1C(=O)NC(CC)(c2ccc(F)cc2)C1=O (stereo not shown),-7.55%
16,CCCC(=O)c1cc(F)c(N2CCN(S(=O)(=O)c3ccccc3)CC2)cc1C,13.2%
17,CCCCCCc1ccc(N2C[C@H](Cc3ccccc3)[C@@H](CC(=O)NCc3ccc(OC)cc3)C2=O)cc1,-4.42%
18,CC1CC(C)(C)CC(=O)C1C(=O)c1ccccc1 (stereo not shown),16.4%
19,Cc1cn(C)c(=O)n(C)c1=O,4.46%
20,Cc1cc(C)cc(NC(=O)C(=O)NCCc2c[nH]c3ccccc23)c1,14.9%
21,O=C(CN1CCN(Cc2ccccc2)CC1)N=Nc1c(O)[nH]c2ccccc12,-65%
22,CC(C)(C)c1ccc(C(=O)N2CCN(CCNC(=O)C(=O)NCc3ccccc3)CC2)cc1,-57%
23,O=C(c1ccco1)N1N=C(c2ccc(Cl)cc2)CC1c1ccco1 (stereo not shown),15%
24,Cc1ccc(CNC(=O)C2CCCC2)cc1,8.93%
25,CCN1CCN(C(=O)c2ccc(CNS(=O)(=O)c3cccc(OC)c3)cc2)CC1,40.7%
26,CCS(=O)(=O)Nc1ccc(C2=NN(C(=O)c3ccco3)C(c3ccc(C)cc3)C2)cc1 (stereo not shown),-21%
27,O=C(Cc1noc2ccccc12)NNC(=S)Nc1ccc(Cl)cc1,16.5%
28,COc1ccc(OC)c2c1C(=O)c1ccccc1C2=O,-5.81%

row,SMILES,"hERG current change (%, negative = inhibition) at 10uM"
1,O=C(Nc1ccc(S(=O)(=O)N2C[C@@H]3C[C@@H](C2)c2cccc(=O)n2C3)cc1)c1ccc(F)cc1,-2.39%
2,COc1ccc(CN2CCC(n3nccc3NC(=O)c3ccc4c(c3)OCO4)CC2)cc1C,-80.6%
3,CC(C)(C)C(=O)C[n+]1ccc(C(N)=O)cc1.[Br-],0.811%
4,COc1ccc(CCNC(=O)Cc2ccc([N+](=O)[O-])cc2)cc1OC,-11.6%
5,CCOC(=O)c1[nH]cnc1C(=O)N[C@@H](C)c1ccccc1,-5.33%
6,CCCCC/C(=N/O)c1c(C)[nH]c2ccccc12,4.53%
7,Br.COc1cccc(C(=O)Cn2c(=N)n(C)c3ccccc32)c1,-27.2%
8,COc1ccc(C2CC(c3ccc(OC)cc3)n3nc(NC(=O)c4cccs4)nc3N2)cc1 (stereo not shown),-13.9%
9,CCN1CCc2c(sc3c2c(NCc2ccco2)nc2nnnn23)C1,-73.6%
10,CCOC(=O)C1CCN(C/C=C/c2ccccc2OC)CC1,-20.5%
11,COc1ccc(S(=O)(=O)NCC2CCCN(C(=O)c3ccccc3)C2)cc1 (stereo not shown),8.3%
12,COc1ccccc1CCNC(=O)/C(=C/c1cccnc1)NC(=O)c1ccccc1,-33.9%
13,CCN(CC)CCCn1c2c(c(SCC(=O)Nc3cccc(C)c3C)nc1=O)CCC2,-55.3%
14,COc1ccc(N2CCN(C(=O)COc3ccc4ccccc4c3)CC2)cc1,5.36%
15,CCN(CC)CCN(Cc1cc2cc(C)c(C)cc2[nH]c1=O)C(=S)NCc1ccco1,-52.8%
16,COc1ccc(C(=O)N2CCCC(CNC(=O)c3ccc(F)cc3)C2)cc1OC (stereo not shown),3.14%
17,Cc1cc(C)c[n+](-c2[nH]c(=O)sc2/C=N/N=C(\N)[S-])c1,22%
18,CCCCNC(=O)C1(O)c2cc(Br)ccc2NC(=O)N1c1cccc(OC)c1 (stereo not shown),7.42%
19,Cc1cc(NC(=O)COc2ccccc2)n(-c2ccccc2)n1,-22.7%
20,O=C(Nc1ccc2c(c1)OCO2)[C@@H]1CCCN1S(=O)(=O)c1cccc2cccnc12,-6.18%
21,Cc1c(Br)c(=O)oc2c(Br)c(O)ccc12,19.9%
22,O=S(=O)(NC1CCCC1)c1cccc(S(=O)(=O)N2CCC(n3nnc4ccccc43)CC2)c1,-26%
23,CC(=O)c1c(N2CCCC2)nc(=S)n(-c2ccccc2)c1C,-0.251%
24,Cc1cc(C(=O)OCC(=O)Nc2cccc(F)c2)c(C)n1C1CC1,-2.59%
25,Cc1ccc(OCc2nnc(SCC(=O)N3CCc4ccccc43)n2C)cc1,16.4%
26,CC(C)c1nnc(NC(=O)C2CCCN2S(=O)(=O)c2ccc(Cl)cc2)s1 (stereo not shown),7.71%
27,COc1ccc(-c2nnc(SCC(=O)NCc3cccs3)n2C(C)C)cc1,-35.8%
